Only a selection was taken, and hits are over-represented in it overall.
RBX1-CUL1 inh: inhibitors of human ROC1-CUL1 ubiquitin ligase activity; hit rate 0.6% among 140,000; in vitro K48 di-Ub FRET, acceptor:donor ratio, 45 min; inhibition, % at 10 µM; E3 ubiquitin-protein ligase RBX1 (Homo sapiens) + Cullin-1 (Homo sapiens), P62877+Q13616; in the data active means inhibition above about 25%
Target sequence (P62877 whole entry, looked up): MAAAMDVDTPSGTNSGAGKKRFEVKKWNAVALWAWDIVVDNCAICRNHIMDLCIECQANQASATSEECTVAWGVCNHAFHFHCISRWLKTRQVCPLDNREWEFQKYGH
Target sequence (Q13616 whole entry, looked up): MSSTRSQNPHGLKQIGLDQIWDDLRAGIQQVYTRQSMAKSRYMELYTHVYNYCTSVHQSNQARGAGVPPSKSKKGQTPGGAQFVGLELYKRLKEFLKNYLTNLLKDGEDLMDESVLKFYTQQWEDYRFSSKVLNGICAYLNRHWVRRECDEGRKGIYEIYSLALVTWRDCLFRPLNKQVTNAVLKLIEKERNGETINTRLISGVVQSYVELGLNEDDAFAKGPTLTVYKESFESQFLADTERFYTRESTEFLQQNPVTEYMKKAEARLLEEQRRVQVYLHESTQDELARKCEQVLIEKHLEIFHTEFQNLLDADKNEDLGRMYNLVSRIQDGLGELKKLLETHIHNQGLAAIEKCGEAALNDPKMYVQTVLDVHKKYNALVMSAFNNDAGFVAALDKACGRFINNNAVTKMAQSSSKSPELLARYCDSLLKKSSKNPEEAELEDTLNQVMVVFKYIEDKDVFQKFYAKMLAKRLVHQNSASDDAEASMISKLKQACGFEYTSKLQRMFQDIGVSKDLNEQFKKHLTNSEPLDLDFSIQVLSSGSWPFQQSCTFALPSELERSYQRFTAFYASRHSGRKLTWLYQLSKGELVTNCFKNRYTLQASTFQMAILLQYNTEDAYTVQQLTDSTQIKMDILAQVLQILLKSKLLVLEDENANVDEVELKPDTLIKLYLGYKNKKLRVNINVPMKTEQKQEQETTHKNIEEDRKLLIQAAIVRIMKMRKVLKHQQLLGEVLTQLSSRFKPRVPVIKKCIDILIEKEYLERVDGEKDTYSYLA
Of the large screens only hits and unclear results are named; the others gave an inactive call.

NC(=O)c1ccc2c(c1)CCN2S(=O)(=O)c1ccccc1	none
CC(C)c1ccc(NC(=O)CN2CCN(c3nc4ccccc4s3)CC2)cc1	none
NC(=O)CSc1nc(N2CCOCC2)nc(N2CCOCC2)n1	RBX1-CUL1 inh 50
O=C(OCCOc1ccccc1)C(C(F)(F)F)C(F)(F)F	RBX1-CUL1 inh 85
CCc1cccc2c(/C=C3\C(=O)NC(=S)N(Cc4ccco4)C3=O)cn(CC(N)=O)c12	RBX1-CUL1 inh 74
CC(Oc1ccccc1)C(=O)Nc1nc2ccccc2s1 (stereo not drawn)	none
COc1ccc(-c2nc3cc(NC(=O)COc4ccccc4OC)ccc3o2)cc1	none
COc1ccc(Cn2nnc3c2C(=O)c2nnn(Cc4ccc(OC)cc4)c2C3=O)cc1	RBX1-CUL1 inh 45.1
Cc1ccc(-c2nn3c(-c4ccc(C)cc4)nnc3c3ccccc23)cc1	none
Cc1c(C(=O)O)ccc2c1N[C@@H](c1ccc(F)cc1)[C@H]1CC=C[C@@H]21	RBX1-CUL1 inh 76
N#C/C(=C/C(=O)c1ccccc1)c1ccc([N+](=O)[O-])o1	RBX1-CUL1 inh 85
CN(C)c1ccc(/C=C/C(=O)c2ccc3c4c(cccc24)CC3)cc1	none
COc1cc(C=Nc2ccc(Nc3ccccc3)cc2)ccc1Oc1ccc([N+](=O)[O-])cc1[N+](=O)[O-]	none
O=C1CCC(C(=O)N2CCOC(Cc3ccccc3Cl)C2)=NN1 (stereo not drawn)	none
COc1cccc(N2CC(NC(=O)/C=C\c3ccc(OC)c(OC)c3)CC2=O)c1 (stereo not drawn)	none
CCn1cc(CN(CCOC)CC2CCCN(C3Cc4ccccc4C3)C2)cn1 (stereo not drawn)	none
CCCCN1C(=O)/C(=C/c2ccc3c(c2)OCO3)C(=O)N(Cc2ccco2)C1=S	RBX1-CUL1 inh 101.4
COC(=O)c1c(C)sc(-c2c(-c3ccc(OC)c(F)c3)[nH]c3c2c(=O)n(C)c(=O)n3C)c1O	none
O=C(Nc1ccc2cc3ccc(NC(=O)c4ccc(=O)oc4)cc3nc2c1)c1ccc(=O)oc1	RBX1-CUL1 inh 40
CCCC1=NN(c2ccccc2)C(=O)C1C1c2ccccc2Oc2c1c(CCC)nn2-c1ccccc1 (stereo not drawn)	none
O=C1C(Sc2ncn[nH]2)=CC(=NS(=O)(=O)c2ccc(Cl)cc2)c2ccccc21	RBX1-CUL1 inh 90.5
COC1CCN(C(=O)c2cn(Cc3ccccc3C)nn2)CC1	none
O=c1c2ccccc2nnn1Cc1ccccc1	none
Cc1oc(-c2cccc(Oc3ccccc3)c2)nc1CN(C)C1CCOC1 (stereo not drawn)	none
Oc1ccc(-c2cnc3ccccc3n2)cc1O	RBX1-CUL1 inh 84
Cc1nc(C)c(CC(=O)N2CCOc3ccc(CN4CCN(c5ccc(F)cc5)CC4)cc3C2)s1	none
O=C1CCNn2c1nc1ccccc1c2=O	none
CC(C)(C)C1=NN(CC(N)=O)C(=O)SC1	none
O=C(c1coc(COc2ccc(F)cc2Cl)n1)N1CCSCC1	none
COc1ccc(NC(=O)CSc2nnnn2-c2c(C)cc(C)cc2C)cc1Cl	none
CCCCCCCCN1C(=O)/C(=C\c2ccc(N(C)C)cc2)C(=O)N(CCCC)C1=O	none
CCN(C)C(=O)C1CCCN(C2CCN(Cc3ccccc3)CC2)C1 (stereo not drawn)	none
CCOC(=O)N1CC=C2C(C#N)C(=N)C(C#N)(C#N)[C@H](c3ccc(-c4ccccc4)cc3)[C@H]2C1 (stereo partly drawn)	none
O=C(CN1CCN(c2ccc(Cl)cc2)CC1)NC1Cc2ccccc2C1	none
Cc1ccc(NC(=O)/C=C/c2ccc(Cl)cc2)c(Br)c1	none
O=C1NN(c2ccccc2)C(=O)/C1=C/c1cc(Br)ccc1OCc1c(Cl)cccc1Cl	none
COc1ccc(NC(=O)CSc2nc3sc(C)c(C)c3c(=O)n2Cc2ccco2)cc1Cl	none
O=C(Cc1ccc([N+](=O)[O-])cc1)NCc1ccc(Cl)c(Cl)c1	none
COc1cc(/C=C2/C(=O)NN(c3ccc(Cl)cc3)C2=O)ccc1OCc1ccc(F)cc1	none
CCOc1cc(/C=C2\C(=O)NN(c3ccccc3)C2=O)cc(Br)c1OCc1ccc(Cl)c(Cl)c1	none
Cc1ccc(N2NC(=O)/C(=C/c3ccc4c(c3)n(C)c(=O)n4C)C2=O)cc1Cl	none
COc1ccc(/C=C/CN2CCc3ccc(NC(=O)C4CCCO4)cc3C2)cc1 (stereo not drawn)	none
CN1C(=O)C(=NCCc2ccccc2)C2c3ccccc3C(=O)c3cccc1c32 (stereo not drawn)	RBX1-CUL1 inh 36
C=CCNCCOc1cccc(OC)c1	none
CC(C)(C)NC(=O)c1ccc2c(c1)C(=O)N(C1CCCCC1)C2=O	none
N#CC1C(=N)Oc2n[nH]c(-c3ccccc3)c2C1c1ccccc1Cl (stereo not drawn)	none
CC(C)(C)c1ccc(C2c3c(n[nH]c3-c3cccnc3)OC(=N)C2C#N)cc1 (stereo not drawn)	none
CC(C)C(=O)N1CCN(Cc2cccc(F)c2)CC1	none
N=C(N)SCC1=NC(=O)NC(=O)C1	RBX1-CUL1 inh 26
COc1ccc(CNC2CCCC2)c(OCC(O)CN2CCCC2)c1 (stereo not drawn)	none
Oc1ccc(NCc2ccccc2OCc2ccccc2Cl)cc1	none
COc1cccc(C2OC3(C(=O)c4ccccc4C3=O)C3C(=O)N(c4ccc(Br)cc4)C(=O)C23)c1 (stereo not drawn)	none
Cc1ccc2c(c1)/C(=C\CC(=O)O)c1ccccc1CS2	none
c1ccc(CSc2nc3ccccc3o2)c(CSc2nc3ccccc3o2)c1	none
c1cc(-c2ccco2)cc(N2CCC(NCc3nnc4n3CCC4)CC2)c1	none
Cc1ccc(-c2nn3c(C)cc(C)nc3c2C#N)cc1	none
CN(CC(=O)c1c2c(cc3c1CCC3)CCC2)Cc1ccccc1	none
COc1ccc(S(=O)(=O)N=C2C=C(Sc3ccc(C)cc3)C(=O)c3ccccc32)cc1	none
CC1OC(C)(C)OC1C1CN=C2N=C(N)NC(=O)C2N1C(=O)c1cccnc1 (stereo not drawn)	none
Cc1ccc(-c2nn3c(-c4cccs4)c(C#N)cnc3c2Br)cc1	none
O=C(COc1cccc2ccccc12)Nc1ccc(Cl)cc1C(=O)O	RBX1-CUL1 inh 25
CCCCN1C(=O)C(=C/C=C/c2ccco2)C(=O)N(CCCC)C1=S	RBX1-CUL1 inh 31.2
CCC(=O)N1CCc2cc(S(=O)(=O)NC(CC(C)C)C(=O)NCCc3ccccc3)ccc21 (stereo not drawn)	none
Cc1ccc(N2C(=O)/C(=C/c3ccccc3)NC2=NC(C)(C)C)cc1	none
O=C1/C(=C\c2cn(Cc3ccc(F)cc3)c3ccccc23)SC(=Nc2ccccc2)N1CCc1ccccc1	none
COC(=O)c1ccc(C(=O)OC)c(NC(=O)CCc2ccccc2)c1	none
COc1cccc(C2SCCCS2)c1O	none
O=S(=O)(Nc1nc2cc(Cl)c(Cl)cc2[nH]1)c1ccccc1	none
Cc1[nH]n(-c2ccccc2)c(=O)c1C(C[N+](=O)[O-])c1ccc(F)cc1 (stereo not drawn)	RBX1-CUL1 inh 59
O=C(/C=C/c1ccccc1)n1cccn1	none
CCn1cc(C(=O)/C=C/c2cn(C)nc2C)c(C)n1	none
NC(=O)C1CCN(S(=O)(=O)c2ccc(C3CCCCC3)cc2)CC1	none
